About 83,000 compounds went through this panel and 20% of them were active in at least one assay; those are over-represented in the sample as a whole.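 Activity criterion: percent growth below 10, measured after cells in 96-well plates were exposed to a single compound concentration for 48 hours.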 The source made the active and inactive calls.

The assay deals with A498 renal. As to the kind of experiment: NCI-60 one-dose screen, 48 h (100 = growth as untreated, 0 = no growth, -100 = all killed). The conditions noted are these: 10 µM unless noted.
As for `CC(=O)OC[C@]12CC[C@@H]([C@@H](C)c3nnc(-c4ccncc4)o3)[C@@H]1[C@H]1CC[C@@H]3[C@@]4(C)CC[C@H](OC(C)=O)C(C)(C)[C@@H]4CC[C@@]3(C)[C@]1(C)CC2`, the growth was 97.4% (inactive).

For `CN(Cc1ccccc1)c1nc(Cl)c(C2CC(c3ccccc3)=NN2c2ccccc2)s1` (stereo not drawn), the growth was 105% (inactive).

For `CSc1nc(C)c([N+](=O)[O-])c(N)n1`, the growth is 101% (inactive).

As to `CN1CCN(Cc2ccc(NC(=O)c3cncc(C#Cc4cnc(N)c5ccc(F)cc45)c3)cc2C(F)(F)F)CC1`, the growth is 25% (inactive).

Regarding `CN1CCN(C(=O)[C@@]2(C)CC[C@]3(C)CC[C@]4(C)C(=CC[C@@H]5[C@@]6(C)CCC(=O)NC(C)(C)[C@@H]6CC[C@]54C)[C@@H]3C2)CC1`, the growth was 73.1% (inactive).

On to `COc1ccc(/C=C2\CN(C(=O)C(Cl)Cl)C/C(=C\c3ccc(OC)cc3)C2=O)cc1`, for which the growth was -73.1% (active).

`O=C(NNc1cnccn1)c1nc2cc(F)ccc2n2cccc12`: the growth is -42.1% (active).

Turning to `COc1cc(/C=C2\CN(S(=O)(=O)c3ccccc3)C/C(=C\c3cc(CN4CCCCC4)c(O)c(OC)c3)C2=O)cc(CN2CCCCC2)c1O`, the growth is 95% (inactive).

As for `COc1ccc(/C=C/C(c2cc(OC)c(OC)c(OC)c2)n2ccnc2)cc1O` (stereo not drawn), the growth was 67.5% (inactive).

As to `C/C=C(/C)n1cnc2c(Nc3ccccn3)nc(Cl)nc21`, the growth is 111% (inactive).

`Oc1ccc(/C=C/c2ccc(O)cc2)cc1`: the growth is 77.5% (inactive).

As to `C#CCOc1cccc(-c2ncnc3cc(NC(=O)C=C)ccc23)c1`, the growth is 44.5% (inactive).

Turning to `CCOC(=O)c1nn(CC(O)c2ccccc2)c(NC(=O)Nc2cccc(F)c2)c1C` (stereo not drawn), the growth was 76.7% (inactive).

Turning to `O=C(N/N=C\c1ccccc1S(=O)(=O)O)N/N=C/c1ccccc1S(=O)(=O)O`, the growth was 101% (inactive).

As for `CC[C@]12C=CCN3CC[C@@]4(c5ccc(OC)cc5N(C)[C@H]4[C@@](O)(C(=O)OC)[C@@H]1OC(=O)CCC[P+](c1ccccc1)(c1ccccc1)c1ccccc1)[C@@H]32`, the growth was 13.7% (inactive).

In the case of `CCCn1nc(C(=O)N(C)Cc2ccccc2)c2c1CCC(N1CCc3ccccc31)C2` (stereo not drawn), the growth is 95.9% (inactive).

As to `C=C1C(=O)O[C@H]2[C@H]1CC/C(COC(=O)/C=C\C(=O)NCc1ccc(Cn3c(=O)sn(CCCl)c3=O)cc1)=C\CC[C@@]1(C)O[C@@H]21`, the growth was 132% (inactive).

Take `COC(=O)c1ccc(NC(=O)Nc2ccc(C(=O)OC)cc2)cc1`: the growth is 81.3% (inactive).

As for `O=C(O)c1cn(C2CC2)c2cc(N3CCN(C(=O)Nc4nc(-c5ccc(Br)cc5)cs4)CC3)c(F)cc2c1=O`, the growth was -7.91% (active).

Turning to `NC(=O)c1c(NC(=O)c2cccc(C(F)(F)F)c2)sc2c1CCC(=O)C2`, the growth was 53.2% (inactive).

`CC1=C(C(=O)Nc2ccccc2)C(c2ccc3c(c2)OCO3)NC(=S)N1` (stereo not drawn): the growth was 114% (inactive).

Regarding `NS(=O)(=O)c1ccc(-c2cc(-c3nnc(SCC(=O)Nc4ccc(C(=O)/C=C/c5ccc(Cl)cc5)cc4)n3-c3ccccc3)c3ccccc3n2)cc1`, the growth is 49.9% (inactive).

`COC(=O)c1cc(Br)ccc1O`: the growth was 101% (inactive).

Regarding `C=C1C(=O)O[C@H]2[C@H]1CC/C(COC(=O)/C=C/C(=O)OC/C1=C/CC[C@@]3(C)O[C@H]3[C@H]3OC(=O)C(=C)[C@@H]3CC1)=C\CC[C@@]1(C)O[C@@H]21`, the growth was 102% (inactive).

As to `CNC1=CC(=O)c2c(C(=O)OC)c(C)[n+]([O-])c(C)c2C1=O`, the growth was 103% (inactive).

In the case of `O=C(Nc1ncccc1OCc1ccccc1)NC1CCCCCC1`, the growth is 101% (inactive).

For the molecule `O=C1/C(=C\c2cccc3nccnc23)SC(=S)N1CCc1ccc(O)cc1`, the growth is 105% (inactive).

As to `O=C1/C=C/[C@@H](O)[C@@H]2C[C@@H](O)C[C@H]2/C=C/CCC[C@@H](O)CCO1`, the growth is 66.7% (inactive).

Regarding `Cc1ccc(CNc2c3ccccc3nc3ccccc23)cc1`, the growth was 7.64% (active).

On to `Cc1ccnc(Nc2ccc([N+](=O)[O-])c(NCCN3CCOCC3)n2)c1`, for which the growth was 24.9% (inactive).

Turning to `CSc1nn2c(-c3ccc4ccccc4c3)ccnc2c1C#N`, the growth was 21.9% (inactive).

For the molecule `COc1cc2nc3sc(C(=O)Nc4ccc(C(=O)OC(C)C)cc4)c(C(=O)Nc4ccc(Cl)cc4C)n3c(=O)c2cc1OC`, the growth was 56.7% (inactive).

In the case of `COC(=O)/C=C1/SC(=Nc2ccc([N+](=O)[O-])cc2)N(CCc2c[nH]c3ccc(O)cc23)C1=O`, the growth was 80.5% (inactive).

The values above are taken from PubChem BioAssay (NCI).
